# Assay results: PubChem BioAssay AID2315 (National Center for Advancing Translational Sciences (NCATS), 2010)
# Out of some 290,000 compounds screened, about 27,000 (9.3%) were called active. No stated cut-off is given here; in the data, active means inhibition mostly above about 28% (no sharp cut-off); inactive means mostly below about 43%. For the sample, actives were picked, then their nearest neighbours and some compounds at random.
# Test: A qHTS for Small Molecule Inhibitors of Shiga Toxin; further: 0% is about no effect
# Settings: Vero cells, Shiga toxin protein synthesis inhibition reporter; at 38.7 µM, hits give high values
row,Structure (SMILES),inhibition
1,NC(=O)N/N=C\c1cccs1,17.5% (inactive)
2,COc1cccc(/C=C(/CC(=O)Nc2ccc(N3CCOCC3)cc2)c2nc3ccccc3s2)c1,90.3% (active)
3,CC(=O)c1cc(C#N)c(SCC(=O)Nc2nccs2)nc1C,65% (active)
4,O=C(Cn1nc(C(=O)O)c2ccccc2c1=O)Nc1ccc(F)cc1,-3.59% (inactive)
5,CC(C)n1c(=O)c(C=Nc2ccc(Br)cc2)c(O)n(Cc2ccco2)c1=O,-2% (inactive)
6,Brc1ccccc1C1Nc2cccc3cccc(c23)N1,-2.7% (inactive)
7,CCOC(=O)c1[nH]c2ccc(OC)cc2c1NC(=O)CCN1CCN(Cc2ccccc2)CC1,-3.91% (inactive)
8,CC(=C/c1ccccc1)/C=N/NC(=O)c1cc(C)oc1C,0% (inactive)
9,Cc1ccc(Nc2nnc(SCc3ccccc3)s2)cc1,78.2% (active)
10,N#C/C(=C\c1cccnc1)C(=O)Nc1ccc(SC(F)F)cc1,36.4% (inactive)
11,Cc1nc(N2CCOCC2)nc2c1CCCC2,35.4% (inactive)
12,O=[N+]([O-])c1ccccc1NCc1ccc(Cl)cc1,48.7% (active)
13,CCn1cc(S(=O)(=O)c2cccc(C)c2)c(=O)c2cc(F)c(N3CCN(C)CC3)cc21,4.57% (inactive)
14,O=C(Nc1ccc(-c2nnc(-c3ccccc3)o2)cc1)C1CCCO1 (configuration not stated),93.5% (active)
15,CCOc1ccc2[nH]c3nc(SCC(=O)NC4CCCC4)nnc3c2c1,-5.52% (inactive)
16,COc1ccc(C2Nc3ccccc3C(=O)N2Cc2ccccc2)cc1Cn1nnc2ccccc21 (configuration not stated),-22.2% (inactive)
17,CCCc1ccc(OCC(O)CN2CCN(C(=O)OCC)CC2)cc1 (configuration not stated),-4.04% (inactive)
18,S=C(Nc1cccc(Cl)c1)Nc1ccc2cn[nH]c2c1,34.5% (inactive)
19,NC(=O)c1cc(S(=O)(=O)N2CCCC2)ccc1OCc1ccc(F)cc1,-10.2% (inactive)
20,CC(=O)NS(=O)(=O)c1ccc(NC(=O)C2C3C=CC(C3)C2C(=O)O)cc1 (configuration not stated),-8.78% (inactive)
21,O=C(NCCCn1ccnc1)c1ccccc1F,-3% (inactive)
22,CCOC(=O)c1c(NC(=O)/C=C/c2ccco2)sc(C)c1C,-12.1% (inactive)
23,NC(=O)c1ccc(N2CCOCC2)nc1,-13.6% (inactive)
24,N#CC(=C1SC=CS1)c1nc(-c2ccccc2)cs1,79.5% (active)

row,Structure (SMILES),inhibition
1,Cc1ccnc(NC(=O)CCNS(=O)(=O)c2ccc(C)c(C)c2)c1,75.2% (active)
2,Cc1cccc(S(=O)(=O)CC(=O)Nc2nc(-c3ccccc3)cs2)c1,-3.62% (inactive)
3,COC(=O)c1ccccc1NC(=O)CSc1n[nH]c(-c2ccncc2)n1,4.61% (inactive)
4,COCc1cc(C)n(CC(=O)NCC2CCCO2)c(=O)c1C#N (configuration not stated),-20.7% (inactive)
5,CC(C)CNC(=S)NNC(=O)c1nn(C)cc1Cl,4.35% (inactive)
6,O=C(Nc1cccc(Cl)c1)c1cc(S(=O)(=O)N2CCCCC2)c[nH]1,-7.57% (inactive)
7,Cc1ccc(Oc2nc(-c3ccccn3)nc3ccccc23)cc1,57.7% (active)
8,O=C(NC(=S)Nc1ccc(NC(=O)c2cccs2)cc1)c1ccc([N+](=O)[O-])cc1,36.1% (inactive)
9,Cc1cc(C(=O)Nc2c(C)n(C)n(-c3ccccc3)c2=O)cs1,-6.98% (inactive)
10,CCCC(=O)Nc1cccc(-c2cn3ccsc3n2)c1,22.4% (inactive)
11,COc1ccc(OC)c(NC(=O)C2CCCN2S(=O)(=O)c2cccc3nsnc23)c1 (configuration not stated),-4.24% (inactive)
12,CCN(CC)S(=O)(=O)c1ccc(NC(=O)c2cccnc2Cl)c(NC(=O)c2cccnc2Cl)c1,-4.86% (inactive)
13,COC(=O)c1cccc(N(CC(=O)NCC2CCCO2)C(=O)CCC(=O)Nc2cc(C)on2)c1 (configuration not stated),-11.3% (inactive)
14,COc1ccc2c(C)cc3nnnn3c2c1,-4.48% (inactive)
15,Cc1cccc(CN2CCC(n3nccc3NC(=O)c3ccccc3C)CC2)n1,-8.84% (inactive)
16,Cc1cc(C)c(S(=O)(=O)Nc2c(C)n(C)n(-c3ccccc3)c2=O)cc1[N+](=O)[O-],-11.7% (inactive)
17,COC(=O)c1cc(NC2c3ccccc3C(=O)N2c2ccc(Cl)cn2)cc(C(=O)OC)c1 (configuration not stated),27.1% (inactive)
18,COc1cc(NC(=O)CCNC(=O)Cn2ccc3ccccc3c2=O)cc(OC)c1OC,11.7% (inactive)
19,O=S(=O)(NC1CC1)c1ccc(F)c(F)c1,20.3% (inactive)
20,COc1cccc(OCC(=O)Nc2ccccc2C(N)=O)c1,75.1% (active)
21,NS(=O)(=O)c1ccc(NC(=S)NC(=O)c2cccnc2)cc1,-16% (inactive)
22,O=C(NCCOc1cccnc1)c1ccc(OC2CCN(Cc3ccccn3)CC2)cc1,-23.8% (inactive)
23,Cc1ccc(NC(=O)CSc2nn3c(=O)c(C)nnc3s2)cc1Cl,7.47% (inactive)
